Compound activity as filed in PubChem BioAssay.
Many of the other results were omitted from the sample, so hits are more common in it than they were.
Tgondii IFNg: T. gondii growth inhibition with IFN-gamma, primary screen, cell-based | Toxoplasma gondii growth in IFN-gamma-treated host cells; hits give low values | activity change, negative = inhibition, % (concentration not given with the values) | 69,000 tested, 3.8% active | AID 1259416, 2018; in the data active = activity change below about -70%, passing the limit was not always enough;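 note: host cells are HeLa cells infected with Toxoplasma gondii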
A number is an active result; - = inactive.

SMILES	Tgondii IFNg
Cc1cn(CCNC(=O)c2cccc(NCc3sccc3C)c2)nn1	-
Nc1ccc(OC(=O)c2cccc(S(=O)(=O)Oc3ccc(N)cc3)c2)cc1	-
O=C1NCC(=O)N2CCN(CC3=Cc4cc(Cl)ccc4OC3)CC12 (stereo unspecified)	-
O=C(Nc1cnn(Cc2cccc(F)c2)c1)C1OCCc2ccccc21 (stereo unspecified)	-97
CNC(=O)[C@H]1CC[C@H]2[C@@H](CCN2c2ccc(C)nn2)O1	-
CC(=O)N1CCC(C(=O)NCc2ccccc2)(N(C(=O)c2ccc(C)cc2)c2cccc(Br)c2)CC1	-
CC(C)N1CCc2c(nc(C(=O)NCc3cccc(F)c3)n2C(C)C)C1	-
CCCN1CCC(CNC(=O)c2nnn(-c3ccccc3)c2C)CC1	-
Cc1cc(C)cc(NC(=O)C(=O)NCCc2csc(-c3ccc(F)cc3)n2)c1	-93
OCCCCN1CCCCC1CCc1ccccc1 (stereo unspecified)	-
CCC[C@H](NC(=O)[C@@H]1[C@H]2CCC[C@H]2CN1C(=O)[C@@H](NC(=O)[C@@H](NC(=O)c1cnccn1)C1CCCCC1)C(C)(C)C)C(=O)C(=O)NC1CC1	-73.9
CN(C)c1ccc(O)c2c1C[C@H]1C[C@H]3[C@H](N(C)C)C(=O)C(C(N)=O)C(=O)[C@@]3(O)C(=O)C1C2=O (stereo partly specified)	-
CC/C=C/CC(=O)Nc1cccc(NC(=O)Cc2ccccc2)c1	-
COc1ccc(Oc2ccc(C(=O)NCCc3ccccn3)cc2)cc1	-
COC(=O)c1c(NCc2ccccc2OC)c2cccc(Cl)c2[nH]c1=O	-
CC(C)(C)NCC(O)COc1ccccc1C(=O)CCc1ccccc1 (stereo unspecified)	-
COc1ccc(CN(CCN(C)C)c2ncccn2)cc1	-
Cc1ccc(Cl)cc1N(CC(=O)Nc1c(F)cccc1F)S(C)(=O)=O	-76
COc1cccc(NC(=O)Nc2ccc3c(c2)C(=O)N(C)C[C@H](OC)[C@H](C)CN[C@@H](C)CO3)c1	-
CN(C)CCN1C(=O)c2cccc3cc(NC(N)=O)cc(c23)C1=O	-
COC(=O)Nc1nc2ccc(C(=O)c3cccs3)cc2[nH]1	-87.4
CCN1C(=O)C2(CCOCC2)c2cc(Nc3ncc(F)cn3)ccc21	-
CC(C)(C)c1ccc(C(=O)Nc2ccc3oc(-c4ccccc4)nc3c2)cc1	-84.1
O=C(c1cncc(NS(=O)(=O)c2ccccc2)c1)N1CCOCC1	-
O=C(CCC(=O)NC1CCCCCCC1)NCC(O)c1ccccc1 (stereo unspecified)	-
SMILES	Tgondii IFNg
CN(C)CC1CN(c2ncc(F)cn2)Cc2nccn2C1 (stereo unspecified)	-
COc1ccc(Br)cc1-c1nc(Cn2nnc(C(=O)Nc3ccccc3C)c2C)c(C)o1	-
CCOc1cccc(C2c3[nH]c4ccccc4c3CCN2C(=O)c2ccc(OC)c(OC)c2)c1 (stereo unspecified)	-89
S=C(CCC(=S)Nc1ccc(Cl)cc1)Nc1ccc(Cl)cc1	-
O=c1[nH]ccc2c1c(=O)[nH]c1ccccc12	-100
COc1cc(C(=O)Nc2cc3c(cc2C(C)=O)OCO3)cc(OC)c1OC	-
COCCN1CCC2(CC1)CC(NC(=O)C1CC1)c1ccccc12 (stereo unspecified)	-
CCOC(=O)c1cnc(SC)nc1-c1c(OC)cccc1OC	-
CCOCC1CN(C(=O)C2=CCCC2)Cc2cnn(CC)c21 (stereo unspecified)	-
CC(C)NC(=O)N1CC[C@@H]2[C@@H](CO)N(C)c3ccc(-c4ccc(F)cc4)cc3[C@@H]21	-79
CC(C)Cc1nc(CCc2c[nH]c3ccccc23)n[nH]1	-
Cc1ccc(NC(=O)N2CCC(c3nc(C(=O)N4CCCC4)c(C)o3)CC2)c(C)c1	-77.4
CC1=C(C(=O)Nc2ccc(C)c(C)c2)C2(CCN(Cc3ccccc3)CC2)OC1=O	-
CN(C)CC1(O)CCN(C(=O)c2cccc(-c3ncc[nH]3)c2)C1 (stereo unspecified)	-
Cc1ccc(C)c(NC(=O)N2CCN(Cc3nc(-c4ccccc4C)oc3C)CC2)c1	-
COCCN1C(=O)CCc2cc(NS(=O)(=O)c3ccc(F)c(C)c3)ccc21	-
CCCCC(=O)N1CCC2(CC1)Nc1ccc(Cl)cc1-n1cccc12	-108
COc1ccc(-c2nc(NCCCN(Cc3ccco3)C3CCCC3)c3ccccc3n2)cc1	-
Cc1cc(C)n(Cc2cc(C(=O)N3CCN(c4ccccc4)C(=O)C3)n[nH]2)n1	-
Cc1ccc(NC(=O)Cn2c(=O)cc(C(=O)N3CCc4ccccc4C3)c3ccccc32)cc1F	-
COCc1cncc2c1CCN(C(=O)c1ccc[nH]1)C2	-
CC1CCN(c2ncnc3c2cnn3CC(=O)NCc2ccccc2)CC1	-101
Cc1nc2ccccn2c(=O)c1CCN1CCC(C(=O)c2ccc(F)cc2)CC1	-
CCn1c(N2C[C@@H]3[C@H](C2)[C@H]2CC[C@@H]3O2)nc2cc(C(=O)OC)cnc21	-
CCc1ncnc2c1CCN(C(=O)c1ccc3ncccc3c1)CC2	-
SMILES	Tgondii IFNg
C#C[C@]1(O)CCC2C3CCc4cc(OC5CCCC5)ccc4C3CC[C@@]21C (stereo partly specified)	-
CN=C1Sc2nc3c(cc2CN1C1CCCCC1)c(C(C)(C)C)nn3-c1ccccc1	-84.5
C=CCOCc1cncc2c1CCN(C(=O)c1ccncc1)C2	-
FC(F)(F)C(Sc1ccccc1)=C(Sc1ccccc1)Sc1ccccc1	-80
CCCc1cc(=O)oc2cc(OS(=O)(=O)c3ccc(Cl)cc3)ccc12	-
COC(=O)c1c(NCCO)c2cccc(Cl)c2[nH]c1=O	-
COc1ccc(-c2c(C)nn3c(C4CCN(Cc5ccccc5)C4)ccnc23)cc1OC (stereo unspecified)	-
CN1CCC(C)(CNC2CSCCSC2)C1 (stereo unspecified)	-
COCCN1C(=O)[C@]2(CC[C@@H]3CN(C(=O)NC4CCCC4)C[C@H]32)N=C1C	-
